Experimental data as given in PubChem BioAssay AID2284344 (EPA ToxCast).
Results filed as inconclusive are left out. Calls of active or inactive are those of the source. How the source made its calls: active means hit-call score of the fitted dose curve at least 0.9, where 1 is the maximum; inconclusive means response in the unintended direction; inactive means score below 0.9.

Tested on: frog Peroxisome Proliferator-activated Receptor-alpha (PPARa), gene 398843
Experiment: ATG_frPPARa_EcoTox2: Attagene TRANS-FACTORIAL EcoTox-2 HepG2 Assay for frog Peroxisome Proliferator-activated Receptor-alpha (PPARa)
Protocol: ATG_EcoTox2 is a cell-based, multiplexed assay created by modifying the existing Attagene TRANS-FACTORIAL system to include a panel of nuclear receptors from some or all the following species: human (Homo sapiens), african clawed frog (Xenopus laevis), rainbow trout (Oncorhynchus mykiss), japanese medaka (Oryzias latipes), and zebrafish (Danio rerio). The ECOTOX2-FACTORIAL format uses HepG2, a human liver cell line, with measurements taken at 24 hours after chemical dosing in a 24-well plate. ATG_frPPARa_EcoTox2 is one of 29 assay components calculated in the ATG_EcoTox2 assay. It is designed to make measurements of mRNA induction, a form of inducible reporter, as detected with fluorescence intensity signals by Reverse transcription polymerase chain reaction (RT-PCR) and Capillary electrophoresis technology.The assay endpoint ATG_frPPARa_EcoTox2 was analyzed in the positive analysis fitting direction relative to DMSO as the negative control and baseline of activity. Using a type of inducible reporter, measures of mRNA for gain-of-signal activity can be used to understand the reporter gene at the transcription factor-level as they relate to the gene PPARa. Furthermore, this assay endpoint can be referred to as a primary readout, because this assay has produced multiple assay endpoints where this one serves a reporter gene function. To generalize the intended target to other relatable targets, this assay endpoint is annotated to the nuclear receptor intended target family, where the subfamily is non-steroidal.
Human liver HepG2 cells are transiently transfected with multiple reporter transcription units (MRTUs) in 6-well plates using FuGene 6 reagent (Roche; 3 ml FuGene/1 mg DNA). The MRTU constructs are regulated by a cis-regulating element (promoter). Each RTU expresses a GAL4-UAS that regulates the transcription of a nearby target reporter gene sequence. A major difference between the CIS and TRANS system is that in CIS activities of endogenous TFs are measured, whereas the TRANS assay evaluates changes in activities of exogenous, chimeric NR-Gal4 proteins. […] At the end of 24 hour incubation, total RNA was isolated using TriZol reagent (Invitrogen). The isolated RNA is then reverse-transcribed using oligo(dT) primer and Mo-MLV reverse transcriptase (Invitrogen) with DNAse I (Ambion) treatment for 30 min. The one-tenth of the produced cDNA was amplified by PCR using Taq DNA polymerase (Invitrogen) and two reporter sequence-specific primers. […] The fragments were purified using Qiaquick PCR columns (Qiagen), analyzed on an ABI 3130xL genetic analyzer (Applied Biosystems) with peak positions identified by using a set of X-rhodamine (ROX)-labeled MapMarker1000 molecular weight standards (BioVentures). […]

| Compound | outcome | AC50 |
| --- | --- | --- |
| O=P(Oc1ccccc1)(Oc1ccccc1)Oc1ccccc1 | inactive | – |
| O=S(=O)(O)C(F)(F)C(F)(F)C(F)(F)C(F)(F)C(F)(F)C(F)(F)F | inactive | – |
| [Cl][Sn]([c]1ccccc1)([c]1ccccc1)[c]1ccccc1 | inactive | – |
| O=C(O)C(F)(F)C(F)(F)C(F)(F)C(F)(F)C(F)(F)C(F)(F)C(F)(F)F | – | 75 µM (active) |
